In the library only some 6.2% were active in any assay of this set; here they are far more common.
Marburg entry inh: qHTS for inhibitors of binding or entry into cells for Marburg Virus; Marburg virus pseudotyped entry inhibition, cell reporter; Potency, µM (highest dose often 37.8 µM), without a hit: at the top dose activity change, negative = inhibition, hits mostly inhibitors; 300,000 tested, 1.8% active; calls by dose curve; tested in HEK293 cells; also: potency is read from the fitted curve at half-maximal effect
Lassa entry inh: qHTS for Inhibitors of binding or entry into cells for Lassa Virus; 300,000 tested, 1.2% active; Lassa virus pseudotype entry inhibition, cell reporter; Potency, µM (top dose mostly 37.9 µM), for inactives: at the highest dose activity change, negative = inhibition, most hits filed as inhibitors; calls by dose curve; tested in HEK293 cells; also: potency is read from the fitted curve at half-maximal effect; nearly all actives have a fitted effect of over 50% in size
HCMV antiviral: qHTS Assay for inhibitors of the human cytomegalovirus (HCMV) | HFF cells, HCMV-luciferase reporter, 72 h; stronger effect = lower value | activity change, negative = inhibition, % at 57.5 µM | 410,000 tested, 4.5% active | AID 1259415, 2018; in the data active = activity change below about -60%; inconclusive = no clear call, values can overlap the other calls; inactive = above about -39%
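Human foreskin fibroblasts infected with luciferase-reporter HCMV at MOI 1 PFU/cell, compounds at two doses. Luciferase measured 72 h post infection; normalized to buffer-only basal and Salinomycin (10uM) controls.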
FMDV antiviral: High Throughput Screening for Foot and Mouth Disease Virus Antivirals | FMDV antiviral cell-based qHTS | Potency, µM (titrated, usually from 57.9 µM), for inactives: at the highest dose activity change, negative = inhibition, most hits filed as inhibitors | 410,000 tested, 1.2% active; calls by dose curve; tested in HEK293T cells; also: read-out not given here; potency is read from the fitted curve at half-maximal effect; nearly all actives have a fitted effect of over 45% in size
Numbers without * were called inactive; ! = a repeat was not active; [ ] = dose if it differs, or a comment. % is scaled to controls: 0 for no effect and ±100 for the full control effect.

What do the screens show for `CCOc1cc(/C=N\Nc2nc(Nc3ccccc3)nc(N3CCOCC3)n2)ccc1OC(=O)c1ccco1`?
Marburg entry inh: 3.26µM*; Lassa entry inh: inconclusive; HCMV antiviral: -5.1; FMDV antiviral: -6.7%

Results for CC(=O)Nc1ccc(CN(C)c2c(C)nc3ccc(C(=O)N(C)Cc4ccccc4)cn23)cc1 ?
HCMV antiviral: 0.8; FMDV antiviral: -16.8%

What do the screens show for `CCN(CC)c1ccc(NC(=O)c2sc3nc(-c4ccccc4)cn3c2C)cc1`?
Lassa entry inh: inconclusive; HCMV antiviral: -25.3; FMDV antiviral: -26.2%

What do the screens show for `CCC(=O)NC(=S)Nc1ccc(NC(=O)c2ccc(Br)o2)cc1`?
HCMV antiviral: -103.1*; FMDV antiviral: 34.7%

How did COc1cccc(Cn2c(=O)c(-c3cn(C)c4ccccc34)nc3cncnc32)c1 do in these assays?
FMDV antiviral: -6.4%

How did C[C@@H]1CCCCO[C@@H](CN(C)Cc2ccc3c(c2)OCO3)[C@@H](C)CN([C@H](C)CO)C(=O)c2cc(NS(=O)(=O)c3ccccc3)ccc2O1 do in these assays?
HCMV antiviral: -68.7*; FMDV antiviral: inconclusive

How did COc1cc(=O)n2c(c1C(=O)NCc1ccco1)CCN(C(=O)c1c(F)ccc(F)c1F)CC2 do in these assays?
FMDV antiviral: 12.9%

How did Cc1ccccc1OCc1nc2ccccc2c(=O)n1/N=C/c1cn[nH]c1-c1ccccc1 do in these assays?
Marburg entry inh: 15.8µM*; Lassa entry inh: 10µM*; HCMV antiviral: -15.7; FMDV antiviral: inconclusive

Results for COc1ccc2oc(C(=O)OCC(=O)NCC3CCCO3)c(C)c2c1 (stereo unspecified) ?
Marburg entry inh: 2.2%; Lassa entry inh: -9.9%; HCMV antiviral: -3.9; FMDV antiviral: 12.1%

How did CCc1nnc(NC(=O)CSc2ccc(-c3nc4ccccc4[nH]3)cn2)s1 do in these assays?
Marburg entry inh: 24.7%; Lassa entry inh: inconclusive; HCMV antiviral: -93.6*

How did CCOC(=O)CNC(=O)Cn1nc(N2CCN(c3ccccc3)CC2)ccc1=O do in these assays?
Lassa entry inh: 4.5%[46.1 µM]; HCMV antiviral: -14.3; FMDV antiviral: -5.8%

What do the screens show for `COc1ccc(-c2csc(NC(=O)c3c(C)noc3C)n2)cc1F`?
Marburg entry inh: inconclusive; Lassa entry inh: 0.7%; HCMV antiviral: -36.9; FMDV antiviral: 39.8µM*

Results for Cc1cccc(C)c1-c1ccc(CN2C(CC(C)C)C(=O)N(Cc3cn(CC4CCCCC4)nn3)CCS2(=O)=O)cc1 (stereo unspecified) ?
HCMV antiviral: -100.3*; FMDV antiviral: -22.9%

Results for COc1ccc(-c2cc(-c3ccc(C)cc3)nc3c2COc2ccccc2-3)cc1 ?
Marburg entry inh: 4.3%[46.1 µM]; Lassa entry inh: inconclusive; HCMV antiviral: -3.4; FMDV antiviral: -18.6%

What do the screens show for `CCOC(=O)N/N=C1\C[C@@H](O)[C@@H](O)[C@@H]2[C@@H]3C(=O)N(Cc4ccc5c(c4)OCO5)C(=O)[C@@H]3CC[C@H]12`?
Marburg entry inh: -1.5%[14.2 µM]

Results for CC(C)c1c(C(=O)N2CCCCC2c2cccnc2)cnn1-c1nccc(-c2cccs2)n1 (stereo unspecified) ?
FMDV antiviral: -18.0%

How did CC1(C)C2CCC(C2)C1C/C=N/NC(N)=S (stereo unspecified) do in these assays?
Marburg entry inh: inconclusive; Lassa entry inh: 0.7%; HCMV antiviral: -72.9*; FMDV antiviral: inconclusive

Results for COc1ccc2cc(C#N)c(SCC(=O)N3CC(=O)Nc4ccccc43)nc2c1 ?
FMDV antiviral: -13.6%

Results for CC(C)C[C@H]1CN([C@@H](Cc2ccc(O)cc2)CN2CCC[C@H]2CN2C(=O)C(=O)NC[C@@H]2Cc2ccccc2)C(=O)C(=O)N1CC1CCCCC1 ?
HCMV antiviral: -11.7; FMDV antiviral: 20.1%

What do the screens show for `OC(CCN1CCCCC1)(c1ccccc1)c1ccccc1`?
Marburg entry inh: inconclusive; Lassa entry inh: -19.7%; HCMV antiviral: -80.9*; FMDV antiviral: -17.2%

How did CO[C@H]1[C@H](NC(=O)c2ccco2)c2ccccc2C12CCN(Cc1ccc3cccc(F)c3n1)CC2 do in these assays?
FMDV antiviral: -18.9%

Results for CC1Cc2ccccc2N1c1ncnc(N)c1[N+](=O)[O-] (stereo unspecified) ?
Marburg entry inh: 13.0%; Lassa entry inh: 10.4%; HCMV antiviral: -101.3*; FMDV antiviral: inconclusive

How did CCCCNC(=O)N[C@H]1CC[C@@]23CCCN2C(=O)CCC[C@H]3[C@H]1CCC do in these assays?
HCMV antiviral: 5.0

What do the screens show for `COc1ccccc1NS(=O)(=O)c1ccc(NN=C2CCCC2)c([N+](=O)[O-])c1`?
Marburg entry inh: inconclusive; Lassa entry inh: -16.5%; HCMV antiviral: -78.7*; FMDV antiviral: -22.4%

Results for Cc1cc(C(=O)Nc2ccc(Cl)cc2)c(C)n1-c1ccccc1 ?
Marburg entry inh: 1.12µM*; Lassa entry inh: inconclusive; HCMV antiviral: -93.3*; FMDV antiviral: inconclusive

What do the screens show for `Cc1nc2cc(N3CCCCC3)c(NC(=O)c3ccncc3)cc2c(=O)n1Cc1ccccc1`?
Marburg entry inh: 22.3%; Lassa entry inh: -3.9%; HCMV antiviral: 31.7; FMDV antiviral: 32.3%

Results for CCC(Sc1nnc2c(n1)[nH]c1ccccc12)C(=O)Nc1ccccc1OC (stereo unspecified) ?
Marburg entry inh: inconclusive; Lassa entry inh: 14.9%[46.1 µM]; HCMV antiviral: 87.5; FMDV antiviral: 19.4%

What do the screens show for `CCCS(=O)(=O)NC(=O)C1(C)CCN(C(=O)c2ccc(F)c(Cl)c2)C1` (stereo unspecified)?
HCMV antiviral: 9.1; FMDV antiviral: -9.6%

Results for CC(=O)C(Sc1ccc2nnc(-c3ccncc3)n2n1)C(C)=O ?
HCMV antiviral: -62.4*; FMDV antiviral: -20.5%

What do the screens show for `C/C(=N/NC(=O)CN(c1ccccc1)S(=O)(=O)c1ccccc1)c1ccccc1O`?
HCMV antiviral: -98.1*; FMDV antiviral: 17.4%

How did Cc1[nH]c2ccccc2c1CC(=O)Nc1ccc(Nc2cccnc2)c(-c2cc(F)cc(F)c2)c1 do in these assays?
HCMV antiviral: -11.4

What do the screens show for `CCOC(=O)C1=C(C)N(CCCC(=O)O)C(=O)NC1c1ccccc1OS(=O)(=O)c1ccc([N+](=O)[O-])cc1` (stereo unspecified)?
HCMV antiviral: -100.2*; FMDV antiviral: -0.9%

What do the screens show for `CCCN1CCc2cc(O)cc3c2[C@H]1Cc1ccc(O)c(O)c1-3`?
Marburg entry inh: 35.5µM*!; Lassa entry inh: -36.7%; HCMV antiviral: -6.7; FMDV antiviral: -14.0%

What do the screens show for `O=C(NCCc1nnc2n1CCN(CC1CC=CCC1)CC2)c1ccc(F)cc1` (stereo unspecified)?
FMDV antiviral: -12.0%

What do the screens show for `O=C(N/N=C/c1cc(Br)cc(Br)c1O)c1ccncc1`?
Marburg entry inh: inconclusive; Lassa entry inh: inconclusive; HCMV antiviral: -21.9; FMDV antiviral: 16.6%

Results for CCOC(=O)CSc1nnc(Cc2ccc(OC)cc2)n1-c1ccccc1 ?
Marburg entry inh: 7.0%; Lassa entry inh: 2.0%; HCMV antiviral: -108.7*; FMDV antiviral: 8.5%

High-throughput results (PubChem)
